Where “and” joins values, the source holds several entries; their conditions need not be identical. Equal values may be shown once.
How the values were obtained:
[1] = molecular target: Tyrosine-protein kinase SYK (Homo sapiens) (UniProt P43405); conditions: at 1 µM
[2] = molecular target: T1, Tyrosine-protein kinase Tec (Homo sapiens) (UniProt P42680); conditions: at 0.1 µM
T1 sequence (whole entry): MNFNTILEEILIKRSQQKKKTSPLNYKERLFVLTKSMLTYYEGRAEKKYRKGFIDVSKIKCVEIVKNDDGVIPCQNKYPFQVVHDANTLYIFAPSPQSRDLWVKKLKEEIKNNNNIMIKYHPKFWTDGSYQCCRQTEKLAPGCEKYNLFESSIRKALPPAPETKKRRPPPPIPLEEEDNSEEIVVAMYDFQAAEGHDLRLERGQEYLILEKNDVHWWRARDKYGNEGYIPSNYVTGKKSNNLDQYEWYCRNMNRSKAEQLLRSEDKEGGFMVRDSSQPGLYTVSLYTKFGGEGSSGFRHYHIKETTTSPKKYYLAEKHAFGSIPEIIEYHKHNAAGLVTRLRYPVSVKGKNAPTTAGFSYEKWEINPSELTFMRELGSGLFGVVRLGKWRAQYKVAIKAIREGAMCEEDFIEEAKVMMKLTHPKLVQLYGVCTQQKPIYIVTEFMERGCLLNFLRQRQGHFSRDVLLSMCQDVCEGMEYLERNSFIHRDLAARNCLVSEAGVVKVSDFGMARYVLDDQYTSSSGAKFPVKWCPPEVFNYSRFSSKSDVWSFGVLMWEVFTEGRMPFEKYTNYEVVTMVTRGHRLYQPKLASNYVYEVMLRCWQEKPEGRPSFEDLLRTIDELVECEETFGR

[3] = molecular target: T1, Tyrosine-protein kinase Tec (Homo sapiens); conditions: at 1 µM
[4] = molecular target: Angiopoietin-1 receptor (Homo sapiens) (UniProt Q02763); conditions: at 0.1 µM
[5] = molecular target: Angiopoietin-1 receptor (Homo sapiens) (UniProt Q02763); conditions: at 1 µM
[6] = molecular target: T2, Non-receptor tyrosine-protein kinase TNK1 (Homo sapiens) (UniProt Q13470); conditions: at 0.1 µM
T2 sequence (whole entry): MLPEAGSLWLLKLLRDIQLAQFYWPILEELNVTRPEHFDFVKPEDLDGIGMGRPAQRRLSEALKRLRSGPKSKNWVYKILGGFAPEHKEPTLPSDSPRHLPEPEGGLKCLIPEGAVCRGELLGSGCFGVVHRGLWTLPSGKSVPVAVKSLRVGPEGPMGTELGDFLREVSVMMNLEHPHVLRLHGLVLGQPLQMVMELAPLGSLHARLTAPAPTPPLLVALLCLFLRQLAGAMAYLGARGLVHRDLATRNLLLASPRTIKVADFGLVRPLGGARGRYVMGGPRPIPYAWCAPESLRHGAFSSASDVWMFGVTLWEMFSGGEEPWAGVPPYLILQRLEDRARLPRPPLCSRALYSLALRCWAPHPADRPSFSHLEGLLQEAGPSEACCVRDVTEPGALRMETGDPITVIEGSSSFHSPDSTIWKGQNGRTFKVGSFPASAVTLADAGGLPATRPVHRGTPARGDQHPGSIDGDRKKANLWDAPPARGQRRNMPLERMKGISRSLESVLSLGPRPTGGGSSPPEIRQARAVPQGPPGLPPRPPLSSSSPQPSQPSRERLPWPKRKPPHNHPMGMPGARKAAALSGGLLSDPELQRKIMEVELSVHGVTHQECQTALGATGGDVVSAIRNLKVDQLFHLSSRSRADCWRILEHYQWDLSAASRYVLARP

[7] = molecular target: T2, Non-receptor tyrosine-protein kinase TNK1 (Homo sapiens); conditions: at 1 µM
[8] = molecular target: Activated CDC42 kinase 1 (Homo sapiens) (UniProt Q07912); conditions: at 0.1 µM
[9] = molecular target: Activated CDC42 kinase 1 (Homo sapiens) (UniProt Q07912); conditions: at 1 µM
[10] = molecular target: High affinity nerve growth factor receptor (Homo sapiens) (UniProt P04629); conditions: at 0.1 µM
[11] = molecular target: High affinity nerve growth factor receptor (Homo sapiens) (UniProt P04629); conditions: at 1 µM
[12] = molecular target: BDNF/NT-3 growth factors receptor (Homo sapiens) (UniProt Q16620); conditions: at 0.1 µM
[13] = molecular target: BDNF/NT-3 growth factors receptor (Homo sapiens) (UniProt Q16620); conditions: at 1 µM
[14] = molecular target: NT-3 growth factor receptor (Homo sapiens) (UniProt Q16288); conditions: at 0.1 µM
[15] = molecular target: NT-3 growth factor receptor (Homo sapiens) (UniProt Q16288); conditions: at 1 µM
[16] = molecular target: T3, Tyrosine-protein kinase TXK (Homo sapiens) (UniProt P42681); conditions: at 0.1 µM
T3 sequence (whole entry): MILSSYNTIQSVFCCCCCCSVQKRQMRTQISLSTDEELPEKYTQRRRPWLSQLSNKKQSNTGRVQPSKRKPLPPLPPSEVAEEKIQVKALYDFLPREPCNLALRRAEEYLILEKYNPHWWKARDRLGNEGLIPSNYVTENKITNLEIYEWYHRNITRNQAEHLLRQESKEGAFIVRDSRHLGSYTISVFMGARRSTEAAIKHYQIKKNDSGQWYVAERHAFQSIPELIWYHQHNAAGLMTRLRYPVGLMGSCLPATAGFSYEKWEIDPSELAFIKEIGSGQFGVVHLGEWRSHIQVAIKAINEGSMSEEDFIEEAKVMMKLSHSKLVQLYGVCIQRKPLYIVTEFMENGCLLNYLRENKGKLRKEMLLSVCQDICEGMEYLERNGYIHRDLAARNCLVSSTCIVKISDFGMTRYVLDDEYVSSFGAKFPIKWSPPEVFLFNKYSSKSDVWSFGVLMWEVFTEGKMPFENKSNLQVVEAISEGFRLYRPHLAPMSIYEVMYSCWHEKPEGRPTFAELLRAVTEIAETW

[17] = molecular target: T3, Tyrosine-protein kinase TXK (Homo sapiens); conditions: at 1 µM
[18] = molecular target: Non-receptor tyrosine-protein kinase TYK2 (Homo sapiens) (UniProt P29597); conditions: at 0.1 µM;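 note: each value is a mean of the inhibition readings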
[19] = molecular target: T4, Dual specificity protein kinase TTK (Homo sapiens) (UniProt P33981); conditions: at 1 µM;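 note: reported figures are mean TTK inhibition at 1 µM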
T4 sequence (whole entry): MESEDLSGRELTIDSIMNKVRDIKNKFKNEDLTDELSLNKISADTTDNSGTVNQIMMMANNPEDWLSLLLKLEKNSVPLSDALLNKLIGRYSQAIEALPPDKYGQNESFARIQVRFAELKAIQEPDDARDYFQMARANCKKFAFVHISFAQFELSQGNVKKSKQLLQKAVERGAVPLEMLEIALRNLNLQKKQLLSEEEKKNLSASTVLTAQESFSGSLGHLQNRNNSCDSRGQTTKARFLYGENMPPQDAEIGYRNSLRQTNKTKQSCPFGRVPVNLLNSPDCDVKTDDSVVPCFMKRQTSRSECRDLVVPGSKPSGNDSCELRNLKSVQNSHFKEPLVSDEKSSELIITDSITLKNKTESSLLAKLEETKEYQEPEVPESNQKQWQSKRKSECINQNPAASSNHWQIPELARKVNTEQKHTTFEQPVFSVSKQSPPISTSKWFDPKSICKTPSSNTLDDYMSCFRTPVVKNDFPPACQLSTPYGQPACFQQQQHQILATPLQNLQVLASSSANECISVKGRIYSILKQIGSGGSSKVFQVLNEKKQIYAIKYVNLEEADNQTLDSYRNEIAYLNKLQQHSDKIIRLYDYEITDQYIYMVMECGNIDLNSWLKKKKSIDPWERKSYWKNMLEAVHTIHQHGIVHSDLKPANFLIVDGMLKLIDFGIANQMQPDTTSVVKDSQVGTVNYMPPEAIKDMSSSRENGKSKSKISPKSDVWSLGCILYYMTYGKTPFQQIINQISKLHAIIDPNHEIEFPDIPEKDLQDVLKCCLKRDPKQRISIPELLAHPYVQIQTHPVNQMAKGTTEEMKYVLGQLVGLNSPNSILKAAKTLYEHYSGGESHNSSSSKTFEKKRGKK

[20] = molecular target: T5, Aurora kinase A (Homo sapiens) (UniProt O14965); conditions: at 0.1 µM;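 note: each reported value is a mean percent inhibition of Aurora-A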
T5 sequence (whole entry): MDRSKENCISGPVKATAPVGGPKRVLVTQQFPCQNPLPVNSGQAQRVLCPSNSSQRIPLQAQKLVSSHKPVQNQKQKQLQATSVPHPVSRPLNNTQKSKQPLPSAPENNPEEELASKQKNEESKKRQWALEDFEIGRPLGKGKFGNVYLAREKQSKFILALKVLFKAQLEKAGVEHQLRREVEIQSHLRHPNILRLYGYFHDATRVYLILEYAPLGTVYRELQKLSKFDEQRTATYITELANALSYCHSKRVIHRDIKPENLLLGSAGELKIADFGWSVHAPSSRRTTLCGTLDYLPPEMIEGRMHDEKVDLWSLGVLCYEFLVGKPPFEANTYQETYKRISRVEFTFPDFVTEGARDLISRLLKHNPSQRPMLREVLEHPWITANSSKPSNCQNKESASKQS

Sequence of High affinity nerve growth factor receptor (Homo sapiens) (P04629 33-796 limits assumed): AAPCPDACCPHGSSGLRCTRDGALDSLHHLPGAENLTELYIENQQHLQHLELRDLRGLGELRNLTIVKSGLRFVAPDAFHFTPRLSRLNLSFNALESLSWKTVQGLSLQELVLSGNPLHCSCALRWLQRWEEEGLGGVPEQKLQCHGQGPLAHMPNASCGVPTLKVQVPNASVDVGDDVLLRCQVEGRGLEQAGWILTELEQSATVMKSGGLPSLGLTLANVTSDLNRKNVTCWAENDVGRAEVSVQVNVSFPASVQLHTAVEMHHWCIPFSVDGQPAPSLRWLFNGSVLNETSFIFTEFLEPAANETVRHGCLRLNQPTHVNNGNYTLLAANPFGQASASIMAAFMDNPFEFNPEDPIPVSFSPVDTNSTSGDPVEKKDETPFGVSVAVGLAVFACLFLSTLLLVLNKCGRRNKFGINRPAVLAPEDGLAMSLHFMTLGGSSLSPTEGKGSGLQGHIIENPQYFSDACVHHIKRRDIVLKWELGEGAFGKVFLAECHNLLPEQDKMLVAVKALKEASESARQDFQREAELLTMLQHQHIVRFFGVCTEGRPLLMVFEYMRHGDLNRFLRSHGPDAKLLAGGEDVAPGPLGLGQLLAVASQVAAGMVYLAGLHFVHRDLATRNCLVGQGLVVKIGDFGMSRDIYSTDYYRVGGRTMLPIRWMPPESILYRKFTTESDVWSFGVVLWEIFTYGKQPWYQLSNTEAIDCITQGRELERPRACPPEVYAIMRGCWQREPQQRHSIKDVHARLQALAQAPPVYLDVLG
Sequence of BDNF/NT-3 growth factors receptor (Homo sapiens) (Q16620 32-822 limits assumed): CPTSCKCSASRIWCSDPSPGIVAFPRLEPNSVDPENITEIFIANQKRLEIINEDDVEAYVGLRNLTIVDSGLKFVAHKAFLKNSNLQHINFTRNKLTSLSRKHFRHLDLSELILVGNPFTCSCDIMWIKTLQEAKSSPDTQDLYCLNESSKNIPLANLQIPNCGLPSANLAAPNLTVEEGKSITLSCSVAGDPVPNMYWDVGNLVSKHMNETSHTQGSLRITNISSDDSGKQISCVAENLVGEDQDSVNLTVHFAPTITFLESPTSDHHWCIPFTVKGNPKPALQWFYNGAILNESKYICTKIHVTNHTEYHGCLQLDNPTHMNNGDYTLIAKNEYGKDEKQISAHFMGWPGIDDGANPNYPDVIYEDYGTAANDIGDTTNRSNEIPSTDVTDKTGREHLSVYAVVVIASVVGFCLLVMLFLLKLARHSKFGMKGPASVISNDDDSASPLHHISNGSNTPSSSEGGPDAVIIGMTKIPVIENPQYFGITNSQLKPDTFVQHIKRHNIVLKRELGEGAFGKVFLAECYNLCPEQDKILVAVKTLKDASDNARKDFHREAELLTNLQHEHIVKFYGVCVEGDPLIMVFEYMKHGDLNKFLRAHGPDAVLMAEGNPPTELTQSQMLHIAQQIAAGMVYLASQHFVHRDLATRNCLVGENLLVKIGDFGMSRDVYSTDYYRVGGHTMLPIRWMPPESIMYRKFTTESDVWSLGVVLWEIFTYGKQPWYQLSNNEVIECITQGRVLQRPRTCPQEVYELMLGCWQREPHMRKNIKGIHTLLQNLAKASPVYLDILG
Sequence of NT-3 growth factor receptor (Homo sapiens) (Q16288 32-839 limits assumed): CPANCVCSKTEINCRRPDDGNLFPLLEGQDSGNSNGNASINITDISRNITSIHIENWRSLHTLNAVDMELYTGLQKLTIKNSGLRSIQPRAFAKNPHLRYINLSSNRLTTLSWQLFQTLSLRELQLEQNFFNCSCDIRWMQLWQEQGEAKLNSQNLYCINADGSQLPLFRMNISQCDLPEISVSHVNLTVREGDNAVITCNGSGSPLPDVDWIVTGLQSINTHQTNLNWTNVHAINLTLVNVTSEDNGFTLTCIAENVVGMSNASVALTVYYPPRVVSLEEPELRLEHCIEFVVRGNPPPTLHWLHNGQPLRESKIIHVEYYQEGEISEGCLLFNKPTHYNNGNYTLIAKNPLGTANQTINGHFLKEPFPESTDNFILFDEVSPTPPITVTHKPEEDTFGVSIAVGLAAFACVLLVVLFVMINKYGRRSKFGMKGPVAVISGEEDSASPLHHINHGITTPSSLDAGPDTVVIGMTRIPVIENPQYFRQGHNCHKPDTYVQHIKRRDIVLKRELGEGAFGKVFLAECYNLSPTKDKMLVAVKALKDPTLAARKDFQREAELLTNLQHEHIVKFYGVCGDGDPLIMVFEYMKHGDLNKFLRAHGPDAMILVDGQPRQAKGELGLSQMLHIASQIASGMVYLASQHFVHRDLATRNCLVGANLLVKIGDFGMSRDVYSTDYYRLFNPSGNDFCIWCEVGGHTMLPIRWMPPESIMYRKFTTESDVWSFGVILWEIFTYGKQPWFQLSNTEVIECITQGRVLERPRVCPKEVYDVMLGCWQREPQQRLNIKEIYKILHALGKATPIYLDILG
Sequence of Angiopoietin-1 receptor (Homo sapiens) (Q02763 whole entry): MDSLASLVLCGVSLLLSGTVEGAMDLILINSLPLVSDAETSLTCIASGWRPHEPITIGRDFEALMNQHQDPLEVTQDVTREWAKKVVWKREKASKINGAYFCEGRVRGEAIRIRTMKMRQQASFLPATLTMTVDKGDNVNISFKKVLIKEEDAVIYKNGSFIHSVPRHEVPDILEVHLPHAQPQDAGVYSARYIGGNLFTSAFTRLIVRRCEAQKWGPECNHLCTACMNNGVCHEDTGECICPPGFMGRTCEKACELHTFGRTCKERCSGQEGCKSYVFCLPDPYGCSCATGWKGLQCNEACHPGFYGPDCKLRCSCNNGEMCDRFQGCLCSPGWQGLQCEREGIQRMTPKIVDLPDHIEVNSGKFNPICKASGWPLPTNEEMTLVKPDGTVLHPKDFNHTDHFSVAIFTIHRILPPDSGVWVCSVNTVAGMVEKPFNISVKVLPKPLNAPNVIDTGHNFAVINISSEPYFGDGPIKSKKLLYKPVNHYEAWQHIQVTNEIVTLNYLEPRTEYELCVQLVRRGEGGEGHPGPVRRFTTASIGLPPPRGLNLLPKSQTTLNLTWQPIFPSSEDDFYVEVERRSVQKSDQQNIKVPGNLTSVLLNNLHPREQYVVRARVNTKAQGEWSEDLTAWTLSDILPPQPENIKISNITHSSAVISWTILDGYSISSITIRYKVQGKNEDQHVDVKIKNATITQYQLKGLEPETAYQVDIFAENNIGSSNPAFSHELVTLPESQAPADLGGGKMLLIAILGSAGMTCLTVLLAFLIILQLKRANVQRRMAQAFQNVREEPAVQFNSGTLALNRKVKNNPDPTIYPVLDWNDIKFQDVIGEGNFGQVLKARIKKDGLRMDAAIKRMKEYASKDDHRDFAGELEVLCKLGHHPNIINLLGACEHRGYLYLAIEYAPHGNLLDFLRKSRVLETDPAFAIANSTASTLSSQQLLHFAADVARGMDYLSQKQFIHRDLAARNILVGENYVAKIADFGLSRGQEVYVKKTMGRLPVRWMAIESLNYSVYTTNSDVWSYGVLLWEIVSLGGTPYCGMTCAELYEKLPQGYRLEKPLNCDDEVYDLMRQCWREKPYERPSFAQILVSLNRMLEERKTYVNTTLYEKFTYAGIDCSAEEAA
Sequence of Activated CDC42 kinase 1 (Homo sapiens) (Q07912 whole entry, looked up): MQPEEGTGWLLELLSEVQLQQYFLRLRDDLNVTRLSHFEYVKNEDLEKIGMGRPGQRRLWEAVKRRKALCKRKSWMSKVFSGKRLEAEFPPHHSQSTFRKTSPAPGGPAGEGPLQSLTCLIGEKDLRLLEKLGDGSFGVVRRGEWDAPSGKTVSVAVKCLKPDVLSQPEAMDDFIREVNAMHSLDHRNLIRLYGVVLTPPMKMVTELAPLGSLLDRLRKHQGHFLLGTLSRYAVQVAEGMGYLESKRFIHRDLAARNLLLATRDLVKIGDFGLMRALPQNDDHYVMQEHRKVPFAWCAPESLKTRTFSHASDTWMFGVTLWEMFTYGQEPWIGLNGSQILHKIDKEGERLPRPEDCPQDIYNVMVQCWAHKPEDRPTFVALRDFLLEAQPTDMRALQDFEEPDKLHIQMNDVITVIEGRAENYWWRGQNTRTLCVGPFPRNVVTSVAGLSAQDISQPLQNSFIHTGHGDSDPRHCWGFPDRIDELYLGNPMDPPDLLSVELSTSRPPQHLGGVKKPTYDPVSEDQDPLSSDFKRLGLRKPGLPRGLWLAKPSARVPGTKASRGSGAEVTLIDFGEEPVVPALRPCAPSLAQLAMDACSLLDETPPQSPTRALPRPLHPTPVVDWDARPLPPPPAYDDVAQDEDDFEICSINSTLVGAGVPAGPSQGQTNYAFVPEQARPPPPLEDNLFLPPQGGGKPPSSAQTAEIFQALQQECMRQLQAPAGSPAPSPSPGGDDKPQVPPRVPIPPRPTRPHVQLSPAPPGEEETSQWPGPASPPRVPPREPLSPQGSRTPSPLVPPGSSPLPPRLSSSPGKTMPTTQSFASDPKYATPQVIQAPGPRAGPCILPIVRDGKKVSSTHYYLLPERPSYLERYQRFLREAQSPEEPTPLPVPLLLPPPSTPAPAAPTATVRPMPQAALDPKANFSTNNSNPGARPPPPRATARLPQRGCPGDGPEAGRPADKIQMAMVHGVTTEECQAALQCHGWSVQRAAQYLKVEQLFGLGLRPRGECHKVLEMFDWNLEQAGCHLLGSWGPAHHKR

Structure (SMILES)	inhibition [1]	inhibition [2]	inhibition [3]	inhibition [4]	inhibition [5]	inhibition [6]	inhibition [7]	inhibition [8]	inhibition [9]	inhibition [10]	inhibition [11]	inhibition [12]	inhibition [13]	inhibition [14]	inhibition [15]	inhibition [16]	inhibition [17]	inhibition [18]	inhibition [19]	inhibition [20]
COc1cc(N2CCN(C(C)C)CC2)ccc1Nc1nc(Nc2cccc(F)c2C(=O)O)c2cc[nH]c2n1	-7.57%	4.02%	5.87%	2.04%	5.53%	8.72%	53.4%	1.91%	5.95%	4.69%	0.85%	3.78%	6.6%	2.64%	4.58%	1.98%	3.5%	-3.16%	77.3%	3.47%
CNC(=O)c1cncc(/C=C/c2ccccc2C)c1	-0.24%	6.1%	16.4%	1.59%	-0.24%	3.86%	20.7%	1.54%	8.09%	3.97%	1.73%	2.61%	4.3%	3.82%	5.34%	6.85%	24.5%	-2.79%	11.7%	1.35%
CN1CCN(Cc2ccc(-c3cc4ncnc(Nc5ccc(OCc6cccc(F)c6)c(Cl)c5)c4s3)o2)CC1	-0.79% and 0.39%	0.53% and 4.75%	4.67% and 6.65%	4.14% and 4.04%	16.7% and 17.8%	2.88% and 6.1%	18.5% and 23.1%	1.15% and 2.06%	2.33% and 3.5%	1.64% and -0.7%	3.16% and 2.15%	3.04% and 3.64%	2.54% and 4.97%	2.27% and 4.29%	3.84% and 5.78%	-1.05% and 3.1%	5.76% and 4.28%	-2.41% and -3.9%	8.37% and 11.4%	1.75% and 2.97%
N#Cc1cccc(Nc2ncc(-c3ccccc3)o2)c1	-0.14%	1.29%	2.29%	0.48%	2.45%	2.36%	15.4%	0.46%	0.86%	-0.7%	12.6%	3.16%	26.5%	4.53%	25.1%	1.62%	3.17%	-5.06%	8.8%	1.03%
CNC(=O)c1ncccc1Nc1nc(Nc2cc3c(cc2OC)CCCN3C(=O)CN(C)C)nc2[nH]ccc12	1.95%	5.55%	7.76%	1.81%	-0.04%	50%	73%	2.4%	10.8%	5.07%	6.12%	3.17%	5.34%	2.2%	5.36%	3.73%	1.5%	-3.3%	35.2%	2.64%
O=C(O[C@H]1CN[C@H](C#Cc2cc3ncnc(Nc4ccc5c(ccn5Cc5cc(F)ccc5F)c4)c3s2)C1)N1CCOCC1	0.11%	4.74%	7.34%	3.18%	10.8%	2.48%	1.5%	0.66%	0.98%	1.93%	0.61%	1.99%	3.22%	2.18%	2.92%	3.8%	5.25%	-1.85%	9.66%	4.5%
O=C(O[C@H]1CN[C@H](C#Cc2cc3ncnc(Nc4ccc(OCc5cccc(F)c5)c(Cl)c4)c3s2)C1)N1CCOCC1	-2.54%	5.08%	4.41%	2.8%	7.75%	4.45%	21.9%	2.09%	2.88%	1.47%	0.52%	3.03%	5.79%	2.99%	7.73%	1.89%	1.16%	-6.96%	13%	1.79%

Reference: ChEMBL document CHEMBL1961873, “Compounds: GSK PKIS; Assays: Nanosyn kinase panel” (2012)
